Test results as given in PubChem BioAssay (Tox21).
Inconclusive results are not listed. Entries that show only a call come without a potency. Values without a mark were called inactive. Activity calls are given as the source filed them. Unless noted, the call rests on the fitted dose curve; in most records, active means well fitted curve in the direction sought with a large enough effect in the repeat runs; inconclusive means weak or mixed curves; inactive means no such curve, though single readings can be large; an effect the other way counts as inactive or inconclusive.

Tests used:
[1] = qHTS assay to identify small molecule agonists of the vitamin D receptor (VDR) signaling pathway - cell viability counter screen (AID 743224); further: nearly all actives have a fitted effect of over 50% in size; further: potency means the concentration at half of the fitted maximal effect; on activity change, negative = cytotoxicity: series mostly up to about 63 µM
How it was run: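 VDR-bla cells, 4 h after plating, exposed to compounds for 16 h at 37C; viability then read in the same wells as CellTiter-Glo luminescence after 30 min at room temperature, following the bla FRET read.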

[2] = qHTS assay to identify small molecule antagonists of the vitamin D receptor (VDR) signaling pathway - cell viability counter screen (AID 743225); further: nearly all actives have a fitted effect of over 50% in size; further: potency means the concentration at half of the fitted maximal effect
How it was run: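 Read-out: CellTiter-Glo luminescence measured 30 min after reagent addition at room temperature. Cells were VDR-bla HEK 293T exposed 16 h at 37C, 5% CO2, to compound with 3 nM final calcitriol agonist.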

[3] = qHTS assay to identify small molecule agonists of the NFkB signaling pathway - cell viability counter screen (AID 1159515; calls by dose curve; further: nearly all actives have a fitted effect of over 55% in size; further: potency means the concentration at half of the fitted maximal effect)
How it was run: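 NFkB-bla ME-180 cells, 2,000/well, plated overnight at 37 C; compound added for 5 hr at 37 C. Viability read in the same wells as the bla reporter, by CellTiter-Glo luminescence after 30 min at room temperature.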

[4] = qHTS assay to identify small molecule agonists of the endoplasmic reticulum stress response signaling pathway (AID 1159516; active means well fitted activation curve with a large enough effect in the signal ratio in the repeat runs, not every such curve was filed as active; the % refers to the signal ratio)
How it was run: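 CellSensor ESRE-bla HeLa cells, 1,500 per well, plated overnight, then exposed to compounds for 5 hr at 37 C. Beta-lactamase reporter read with LiveBLAzer B/G FRET substrate after 2 hr at room temperature, 405 nm excitation, 460 and 530 nm emission.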

[5] = qHTS assay to identify small molecule agonists of the endoplasmic reticulum stress response signaling pathway - cell viability counter screen (AID 1159517; calls by dose curve;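 further: HeLa cells carrying an ER stress response element beta-lactamase reporter; series mostly up to about 61 µM; nearly all actives have a fitted effect of over 50% in size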)
How it was run: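 HeLa cells carrying an ESRE-driven beta-lactamase reporter receive compound for 5 hr at 37 C. Cell viability is then gauged with CellTiter-Glo by luminescence, 30 min at room temperature.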

[6] = qHTS assay to identify small molecule antagonists of the retinoid-related orphan receptor gamma (ROR-gamma) signaling pathway - cell viability counter screen (AID 1159520); further: nearly all actives have a fitted effect of over 50% in size; further: potency means the concentration at half of the fitted maximal effect
How it was run: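 Cytotoxicity was read from cellular ATP (CellTiter-Glo luminescence) after 16 hr at 37 C with 1 uM doxycycline induction. The inducer was added 2 hr after compound transfer to Tet-on ROR gamma CHO cells.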

[7] = qHTS assay to identify small molecule agonists of the AP-1 signaling pathway - cell viability counter screen (AID 1159525; calls by dose curve; further: nearly all actives have a fitted effect of over 55% in size)
How it was run: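 Luminescent ATP readout (Cell Titer Glo, 30 min RT), normalised to DMSO and tetra n-octyl ammonium bromide controls. Cells were ME-180 AP-1-bla in 0.5% dialyzed FBS Opti-MEM, with a 5 h, 37 °C compound exposure.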

[8] = qHTS assay to identify small molecule agonists of the AP-1 signaling pathway (AID 1159526; calls by dose curve)
[9] = molecular target: Retinoic acid receptor RXR-alpha (Homo sapiens) (UniProt P19793); experiment: qHTS assay to identify small molecule agonists of the RXR signaling pathway (AID 1159527; calls by dose curve; further: nearly all actives have a fitted effect of over 35% in size)
How it was run: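 Read-out: beta-lactamase FRET ratio (405 nm excitation, 460 and 530 nm emission) after 2 hr substrate loading at room temperature. Cells were RXR-alpha-UAS-bla HEK 293T treated with compounds for 16 hr in 2% charcoal-stripped FBS medium.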

[10] = qHTS assay to identify small molecule agonists of the RXR signaling pathway - cell viability counter screen (AID 1159529); further: nearly all actives have a fitted effect of over 50% in size; further: potency means the concentration at half of the fitted maximal effect; on activity change, negative = cytotoxicity: series mostly up to about 77 µM
How it was run: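 HEK 293T RXRa-bla cells, 2% CS-FBS; 5 h settle; cpd 16 h 37 C, 5% CO2; CellTiter-Glo 30 min RT, luminescence. Tetraoctyl ammonium bromide as positive control.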

[11] = qHTS assay to identify small molecule antagonists of the retinoid acid receptor (RAR) signaling pathway - cell viability counter screen (AID 1159551); further: nearly all actives have a fitted effect of over 35% in size
How it was run: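 C3RL4 RARE-luciferase cells, 1,000/well, incubated overnight, then dosed with compound plus 1 uM retinol (final). After 6 hr at 37 C, viability read by CellTiter-Glo ATP luminescence following 30 min at room temperature.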

[12] = qHTS assay to identify small molecule antagonists of the retinoic acid receptor (RAR) signaling pathway (AID 1159552; further: nearly all actives have a fitted effect of over 50% in size)
How it was run: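 Cells of the C3RL4 line were seeded, incubated overnight, then dosed with compounds in DMSO followed immediately by retinol (1 uM final). Six hours later luciferase detection reagent went in; signal was measured after 30 min at RT.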

[13] = qHTS assay to identify small molecule agonists of the retinoic acid receptor (RAR) signaling pathway (AID 1159553)
How it was run: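 C3RL4 RARE-luciferase cells were seeded at 1,000/well and grown overnight at 37 C, then exposed to compounds for 6 hr at 37 C, 5% CO2. Luciferase reagent was added and luminescence was read after 30 min at room temperature.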

[14] = molecular target: Nuclear receptor ROR-gamma (Homo sapiens) (UniProt P51449); experiment: qHTS assay to identify small molecule antagonists of the retinoid-related orphan receptor gamma (ROR-gamma) signaling pathway (AID 1159521; further: nearly all actives have a fitted effect of over 50% in size; further: potency means the concentration at half of the fitted maximal effect)
How it was run: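 CHO Tet-on RORγ, RORE-luc reporter. Cpd 2 h pre-incubation, then dox hyclate 1 uM final, 16 h, 37 C/5% CO2. ONE-Glo luminescence; decrease = antagonist.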

Retinoic acid receptor RXR-alpha (Homo sapiens), sequence (P19793 whole entry, looked up): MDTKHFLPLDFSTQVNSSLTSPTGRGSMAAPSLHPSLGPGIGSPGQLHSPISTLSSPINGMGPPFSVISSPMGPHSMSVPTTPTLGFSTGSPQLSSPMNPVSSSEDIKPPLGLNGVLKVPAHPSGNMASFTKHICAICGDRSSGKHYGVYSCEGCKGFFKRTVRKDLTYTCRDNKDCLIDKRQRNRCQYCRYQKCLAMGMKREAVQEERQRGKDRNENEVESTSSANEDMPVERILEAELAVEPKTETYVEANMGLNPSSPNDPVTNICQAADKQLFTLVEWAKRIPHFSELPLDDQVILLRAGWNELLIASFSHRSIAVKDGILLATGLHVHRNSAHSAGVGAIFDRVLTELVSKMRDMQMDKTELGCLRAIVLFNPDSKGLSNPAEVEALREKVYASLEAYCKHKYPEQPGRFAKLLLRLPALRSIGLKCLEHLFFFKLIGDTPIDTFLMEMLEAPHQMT

C=C1[C@H]2CC[C@@H]3[C@H]2C(C)(C)CCC[C@]13C
Potency [1]: inactive
Potency [2]: inactive
Potency [3]: inactive
Potency [4]: inactive
Potency [5]: inactive
Potency [6]: inactive
Potency [7]: inactive
Potency [8]: inactive
Potency [9]: inactive
Potency [10]: inactive
Potency [11]: inactive
Potency [12]: inactive
Potency [13]: inactive

C=C(C)C(=O)OCC
Potency [1]: inactive
Potency [2]: inactive
Potency [3]: inactive
Potency [4]: inactive
Potency [5]: inactive
Potency [6]: inactive
Potency [7]: inactive
Potency [8]: inactive
Potency [9]: inactive
Potency [10]: inactive
Potency [11]: inactive
Potency [12]: inactive
Potency [13]: inactive

CC1(c2ccccc2)OC(C(=O)O)=CC1=O (centres undefined)
Potency [1]: inactive
Potency [3]: inactive
Potency [4]: inactive
Potency [5]: inactive
Potency [6]: inactive
Potency [7]: inactive
Potency [8]: inactive
Potency [9]: inactive
Potency [10]: inactive
Potency [11]: inactive
Potency [12]: inactive
Potency [13]: inactive

CC1CCC(=O)C1=O (centres undefined)
Potency [3]: inactive
Potency [4]: inactive
Potency [5]: inactive
Potency [6]: inactive
Potency [7]: inactive
Potency [8]: inactive
Potency [9]: inactive
Potency [10]: inactive
Potency [11]: inactive
Potency [12]: inactive
Potency [13]: inactive

Cc1ccc(C(C)OC(=O)C2(C)CCC(C(=O)O)C2(C)C)cc1 (centres undefined)
Potency [1]: inactive
Potency [2]: inactive
Potency [3]: inactive
Potency [4]: inactive
Potency [5]: inactive
Potency [6]: inactive
Potency [7]: inactive
Potency [8]: inactive
Potency [9]: inactive
Potency [10]: inactive
Potency [11]: inactive
Potency [12]: inactive
Potency [13]: inactive

Cc1cc(C(=O)O)ccc1[N+](=O)[O-]
Potency [1]: inactive
Potency [2]: inactive
Potency [3]: inactive
Potency [4]: inactive
Potency [5]: inactive
Potency [6]: inactive
Potency [7]: inactive
Potency [8]: inactive
Potency [9]: inactive
Potency [10]: inactive
Potency [11]: inactive
Potency [12]: inactive
Potency [13]: inactive

CCCCCCCCCc1ccc(OCCOCCO)cc1
Potency [1]: 20.5 µM (active)
Potency [2]: 18.3 µM (active)
Potency [3]: inactive
Potency [4]: inactive
Potency [5]: inactive
Potency [6]: inactive
Potency [14]: 5.11 µM (active)

CCCCCCCCCCCC(=O)OC[C@@H](O)[C@H]1OC[C@H](OCCO)[C@H]1OCCO
Potency [3]: inactive
Potency [4]: inactive
Potency [5]: inactive
Potency [6]: inactive
Potency [7]: inactive
Potency [8]: inactive
Potency [9]: inactive
Potency [10]: inactive
Potency [11]: inactive
Potency [12]: inactive
Potency [13]: inactive

O=C(O)c1ccccc1Cl
Potency [1]: inactive
Potency [2]: inactive
Potency [3]: inactive
Potency [4]: inactive
Potency [5]: inactive
Potency [6]: inactive
Potency [7]: inactive
Potency [8]: inactive
Potency [9]: inactive
Potency [10]: inactive
Potency [11]: inactive
Potency [12]: inactive
Potency [13]: inactive

CCCCCCCCCCCc1ccccc1
Potency [1]: inactive
Potency [2]: inactive
Potency [3]: inactive
Potency [4]: inactive
Potency [5]: inactive
Potency [6]: inactive
Potency [7]: inactive
Potency [8]: inactive
Potency [9]: inactive
Potency [10]: inactive
Potency [11]: inactive
Potency [12]: inactive
Potency [13]: inactive

O=C(O)C(S)C(S)C(=O)O (centres undefined)
Potency [1]: inactive
Potency [2]: inactive
Potency [3]: inactive
Potency [4]: inactive
Potency [5]: inactive
Potency [6]: inactive
Potency [7]: inactive
Potency [8]: inactive
Potency [9]: inactive
Potency [10]: inactive
Potency [11]: inactive
Potency [12]: inactive
Potency [13]: inactive

CN(C)CCN(Cc1ccsc1)c1ccccn1
Potency [1]: inactive
Potency [2]: inactive
Potency [3]: inactive
Potency [4]: inactive
Potency [5]: inactive
Potency [6]: inactive
Potency [7]: inactive
Potency [8]: inactive
Potency [9]: inactive
Potency [10]: inactive
Potency [11]: inactive
Potency [12]: inactive
Potency [13]: inactive

CCOC(=O)Cc1cccc2ccccc12
Potency [1]: inactive
Potency [2]: inactive
Potency [3]: inactive
Potency [4]: inactive
Potency [5]: inactive
Potency [6]: inactive
Potency [7]: inactive
Potency [8]: inactive
Potency [9]: inactive
Potency [10]: inactive
Potency [11]: inactive
Potency [12]: inactive
Potency [13]: inactive

CCOC(=O)C(F)(F)F
Potency [1]: inactive
Potency [3]: inactive
Potency [4]: inactive
Potency [5]: inactive
Potency [6]: inactive
Potency [7]: inactive
Potency [8]: inactive
Potency [9]: inactive
Potency [10]: inactive
Potency [11]: inactive
Potency [12]: inactive
Potency [13]: inactive

CN(Cc1ccc(C(C)(C)C)cc1)Cc1cccc2ccccc12
Potency [3]: 21.3 µM (active)
Potency [4]: inactive
Potency [5]: inactive
Potency [6]: inactive
Potency [14]: inactive
Potency [10]: 10.7 µM (active)
Potency [12]: inactive
Potency [13]: inactive

C[C@@H]1C[C@H]2[C@@H]3CCC4=CC(=O)C=C[C@]4(C)[C@@]3(F)[C@@H](O)C[C@]2(C)[C@@]1(O)C(=O)COC(=O)c1ccncc1
Potency [1]: inactive
Potency [2]: inactive
Potency [3]: inactive
Potency [4]: inactive
Potency [5]: inactive
Potency [6]: inactive
Potency [7]: inactive
Potency [8]: inactive
Potency [9]: inactive
Potency [10]: inactive
Potency [11]: inactive
Potency [12]: inactive
Potency [13]: inactive

C=CC1CC2C=CC1C2 (centres undefined)
Potency [1]: inactive
Potency [2]: inactive
Potency [3]: inactive
Potency [4]: inactive
Potency [5]: inactive
Potency [6]: inactive
Potency [7]: inactive
Potency [8]: inactive
Potency [9]: inactive
Potency [10]: inactive
Potency [11]: inactive
Potency [12]: inactive
Potency [13]: inactive

NCC(=O)O
Potency [1]: inactive
Potency [2]: inactive
Potency [3]: inactive
Potency [4]: inactive
Potency [5]: inactive
activity, negative = cytotoxicity [6]: -1.28% [at 19 µM]
viability change, negative = cytotoxic [7]: -1.65% [at 15.8 µM]
activation [8]: -0.769% [at 15.8 µM]
activation [9]: -2.92% [at 15.8 µM]
activity change, negative = cytotoxicity [10]: 4.74% [at 15.8 µM]
activity change, negative = cytotoxicity [11]: -0.228% [at 19 µM]
activity, negative = inhibition [12]: 0.472% [at 19 µM]
Potency [13]: inactive

C#C[C@]1(O)CC[C@H]2[C@@H]3CCc4cc(OC5CCCC5)ccc4[C@H]3CC[C@@]21C
Potency [1]: inactive
Potency [3]: 21.3 µM (active)
Potency [4]: inactive
Potency [5]: inactive
Potency [6]: 29.8 µM (active)
Potency [14]: 10.6 µM (active)
Potency [11]: inactive
Potency [12]: inactive
Potency [13]: inactive

CCCCCCCCO[C@@H]1O[C@H](CO)[C@@H](O)[C@H](O)[C@H]1O
Potency [1]: inactive
Potency [2]: inactive
Potency [3]: inactive
Potency [4]: inactive
Potency [5]: inactive
Potency [6]: inactive
Potency [7]: inactive
Potency [8]: inactive
Potency [9]: inactive
Potency [10]: inactive
Potency [11]: inactive
Potency [12]: inactive
Potency [13]: inactive
